The values that follow come from PubChem BioAssay.

By remaining activity is commonly meant the signal under treatment as a percentage of the control signal. As a reminder, the inhibition is the change of the read-out against control, counted positive when it falls.

Assay [1] has as its target Mitogen-activated protein kinase 7 (Homo sapiens) (UniProt Q13164). Description: ERK5 transactivation activators in reporter cells, primary screen, cell-based, HTS (AID 1508626;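 active = luciferase signal above three times the same-plate solvent-only control wells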;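 also: luciferase driven by Gal4-ERK5 fusion binding five Gal4 sites before minimal TATA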). To be noted: HeLa Gal4-ERK5 transactivation, 18 h, at 5 µM, stronger effect = higher value.
The test system of assay [2] is Aerobactin synthetase IucA (Klebsiella pneumoniae). The assay can be described thus: IucA aerobactin synthetase inhibitors, biochemical, Tocris library, absorbance (AID 1345561).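 Also: 100% = enzyme without compound and 0% = no enzyme.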 To be noted: purified IucA enzyme assay, absorbance (OD) read-out; stronger effect = lower value;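 tested at 8 µM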.
Assay [3] is described as follows: circadian clock period modulators, cell-based, LOPAC library, luminescence reporter (AID 2774).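 Also: values are relative to mean of DMSO wells on each plate.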 To be noted: circadian reporter cells, at 7 µM, actives lie on both sides.
In assay [4] the test system is Hepatitis C virus NS3 helicase. The assay can be described thus: HCV NS3 helicase inhibitors, primary screen, biochemical, fluorescence polarization, LOPAC1280 library (AID 687035; in the data active = inhibition above about 37%). Particulars: Purified HCV NS3 helicase, Cy5-dT15 ssDNA binding fluorescence polarization; stronger effect = higher value; concentration not given here. (In general: Fluorescence polarisation rises when a labelled molecule tumbles more slowly, as on binding a larger partner.)

Assay [5] is described as follows: Cy5 fluorescence quenching or enhancement artefacts, artefact control for HCV NS3 helicase inhibitor project, biochemical, LOPAC1280 (AID 687037). To be noted: Cy5-DNA-NS3h complex fluorescence interference counterscreen.
Assay [6] in a line: phospholipid biosynthesis inhibitors in animal cells, primary screen, cell-based, LOPAC library, screen 4 (AID 1347384). Particulars: phospholipid biosynthesis inhibition screen, at 10 µM.
Assay [7] can be described thus: polyglutamine-triggered caspase-3 activation inhibitors, cell-based (AID 1583). To be noted: polyglutamine-induced caspase-3 activation, cell assay; stronger effect = higher value;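 tested at 10 µM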.
Assay [8] is described as follows: suppressors of polyQ aggregation in yeast, 75Q-TubU reporter (AID 1593). Particulars: Yeast 75Q polyglutamine aggregation reporter.
Assay [9] is described as follows: rescue of polyQ-huntingtin neuronal dysfunction in worms, whole organism, C. elegans mechanosensory neurons, N-terminal huntingtin (AID 1599). To be noted: touch response, stronger effect = higher value.
Assay [10] can be described thus: inhibitors of mitochondrial cytochrome c release, biochemical, purified mitochondria (AID 1603).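 Also: mouse liver mitochondria challenged with calcium chloride; signal normalized to the plate average as 100%.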 Particulars: stronger effect = lower value.
Assay [11] is described as follows: inhibitors of polyQ protein aggregation (AID 1604). Particulars: polyglutamine-induced protein aggregation inhibition assay; stronger effect = higher value; tested at 2.5 µM.
Assay [12] can be described thus: hESC survival regulators, cell-based (AID 493140).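 Also: cells exposed to compounds for four days before counting.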 To be noted: human embryonic stem cell survival screen; stronger effect = higher value.
Assay [13] is described as follows: modifiers of HSF1 nuclear foci, imaging, Selleck Cancer Library (AID 1347162; in the data active = plate-normalised HSF1 focus index below about 0.46). To be noted: human cells, at 10 µM; SSMD: measured here: HSF1 foci SSMD mean; cell count: measured here: cell number; plate-normalised HSF1 focus index: stronger effect = lower value.
The nature of assay [14]: LFS_MB_1R medulloblastoma cell growth inhibition, synergistic combos for chromothripsis tumors, cisplatin or BGB combos (AID 1671452; in the data active = inhibition above about 80%;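 also: cells exposed for 96 hours before readout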). Particulars: LFS_MB_1R medulloblastoma cells, stronger effect = higher value.
The nature of assay [15]: CRL2098 osteosarcoma cell growth inhibition, synergistic combos for chromothripsis tumors, BGB or cisplatin IC20 combos (AID 1671454; in the data active = inhibition above about 80%;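 also: cells exposed for 96 h before readout; 0% = vehicle DMSO and 100% = killing by high DMSO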). To be noted: CRL2098 osteosarcoma cells, drug combinations, stronger effect = higher value.
Assay [16] is described as follows: HD-MB03 medulloblastoma cell growth inhibition, synergistic combos for chromothripsis tumors, BGB or cisplatin IC20 combos (AID 1671455; in the data active = inhibition above about 83%;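 also: 0% = vehicle DMSO and 100% = high DMSO as cytotoxic control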). To be noted: HD-MB03 medulloblastoma cells, stronger effect = higher value.
Assay [17] is described as follows: UWB1.289 ovarian carcinoma cell growth inhibition, synergistic combos for chromothripsis tumors, BGB or cisplatin combos (AID 1671456; in the data active = inhibition above about 80%;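 also: cells exposed to compound for four days; 0% = vehicle DMSO and 100% = killing by high DMSO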). Particulars: UWB1.289 ovarian carcinoma cells, stronger effect = higher value.
Assay [18] is described as follows: LFS_MB_2R medulloblastoma cell growth inhibition, synergistic combos for chromothripsis tumors, cisplatin combos (AID 1671457; in the data active = inhibition above about 80%;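 also: cells exposed to compound for four days before readout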). To be noted: LFS_MB_2R medulloblastoma cells, stronger effect = higher value.
Assay [19] in a line: UWB1.289_BRCA1 ovarian cancer growth, cell-based, BGB or cisplatin combinations (AID 1671459; in the data active = inhibition above about 80%). To be noted: UWB1.289 BRCA1 ovarian carcinoma, drug combinations, stronger effect = higher value.
Assay [20] is described as follows: human astrocyte viability loss, single and combined drugs, cytotoxicity control for chromothriptic childhood tumor combination screen, cell-based, BGB or cisplatin IC20 combos (AID 1671460; in the data active = inhibition above about 80%;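 also: cells exposed to compounds for 96 hours before viability readout; 0% = vehicle and 100% = killing control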). Particulars: Human astrocytes, drug combinations, stronger effect = higher value.
[21] abbreviates: measured here: combination with cisplatin, at 0.5 µM.
Where [22] appears, read: measured here: combination with cisplatin, at 5 µM.

Values joined by “and” are separate entries in the source; they are usually repeats but may differ in a detail not shown here. Equal values may be shown once. For part of these data: Potency and affinity values are given separately. Active and inactive are the calls of the source. Unless noted, no rule for the calls is given here.

Mitogen-activated protein kinase 7 (Homo sapiens), sequence (Q13164 whole entry, looked up, the tested form may be a part): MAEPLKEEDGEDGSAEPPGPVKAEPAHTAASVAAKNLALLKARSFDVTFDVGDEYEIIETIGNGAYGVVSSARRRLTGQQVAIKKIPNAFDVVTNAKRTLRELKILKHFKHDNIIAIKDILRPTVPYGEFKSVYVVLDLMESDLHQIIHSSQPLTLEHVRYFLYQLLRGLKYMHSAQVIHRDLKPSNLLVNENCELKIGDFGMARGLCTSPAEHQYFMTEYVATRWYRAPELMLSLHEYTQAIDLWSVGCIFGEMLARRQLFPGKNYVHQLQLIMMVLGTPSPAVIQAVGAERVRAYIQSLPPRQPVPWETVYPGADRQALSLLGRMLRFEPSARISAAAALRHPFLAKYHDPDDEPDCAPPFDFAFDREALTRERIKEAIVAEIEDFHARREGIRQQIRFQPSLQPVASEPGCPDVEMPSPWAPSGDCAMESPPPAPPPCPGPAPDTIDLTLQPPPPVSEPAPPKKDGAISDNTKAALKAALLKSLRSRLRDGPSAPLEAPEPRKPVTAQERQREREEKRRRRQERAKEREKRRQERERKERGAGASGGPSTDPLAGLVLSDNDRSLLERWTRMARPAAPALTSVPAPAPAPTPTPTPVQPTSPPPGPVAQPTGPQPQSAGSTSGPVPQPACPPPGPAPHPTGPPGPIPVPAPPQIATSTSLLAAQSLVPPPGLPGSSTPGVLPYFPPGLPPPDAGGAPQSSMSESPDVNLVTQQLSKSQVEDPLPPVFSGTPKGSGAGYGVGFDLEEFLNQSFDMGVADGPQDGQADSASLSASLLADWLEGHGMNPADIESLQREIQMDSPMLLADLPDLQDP

Take `CN(C)CCc1c[nH]c2ccc(Cn3cncn3)cc12`: the luciferase signal in assay [1] was 52 AU (inactive).
On to `CCCCN1CCCC1CNC(=O)c1cc(C#N)c2ccccc2c1OC` (stereo not given), for which the remaining activity in assay [2] was 113% (inactive).
As for `NCC(O)c1ccc(O)c(O)c1` (stereo not given), in assay [3], the period change is 0.075 h (inactive). In [4], the inhibition was -3% (inactive). Further, the fluorescence ratio (interference) in [5] is 0.9 (inactive). Further, the compound was called inactive in [6].
Consider `C[C@@H](c1ncncc1F)[C@](O)(Cn1cncn1)c1ccc(F)cc1F`, for which the compound was called inactive in [6].
As for `CC(Cc1ccc(O)c(O)c1)(NN)C(=O)O` (stereo not given), the inhibition in [7] was found to be 4.01%. This compound came in with a score in [8] of 1.18. In assay [9], this compound registered a rescue above control of -6.05. In assay [10], the cytochrome c release ratio was 0.84. Also, in [11], the inhibition of aggregation came out at 15.6%.
For `COC(=O)C[C@](O)(CCCC(C)(C)O)C(=O)O[C@@H]1C(OC)=C[C@]23CCCN2CCc2cc4c(cc2[C@H]13)OCO4`, in [2], the remaining activity was 98.2% (inactive).
`CC(C)(S)C(N)C(=O)O` (stereo not given): the inhibition in assay [7] was 22.3%. In [8], this compound had a score of 1.79. In assay [9], the rescue above control is -1.67. The cytochrome c release ratio in assay [10] was found to be 0.98. In addition, the inhibition of aggregation in assay [11] was 94.4%.
Take `COc1nc(C)nc(Cl)c1NC1=NCCN1`: the period change in assay [3] is -0.08 h (inactive). Moreover, in assay [12], the survival was 21 (inactive). Besides, the inhibition in assay [4] was -4% (inactive). In assay [5], the fluorescence ratio (interference) was 0.9 (inactive). The remaining activity in [2] was 93.9% (inactive). The call in [6] was inactive.
`C[C@H]1O[C@H](O[C@H]2[C@H](O)[C@@H](O)[C@@H](O[C@H]3[C@H](O)[C@@H](O)C(O)O[C@@H]3CO)O[C@@H]2CO)[C@H](O)[C@@H](O)[C@@H]1N[C@H]1C=C(CO)[C@@H](O)[C@H](O)[C@H]1O` (stereo not given in full): the luciferase signal in assay [1] is 52 AU (inactive).
Take `O=C(c1ccc(OCCN2CCCCC2)cc1)c1c(-c2ccc(O)cc2)sc2cc(O)ccc12`: the period change in assay [3] is 0.135 h (inactive). Also, the survival in assay [12] was 4.58 (inactive). The inhibition in assay [4] was -6% (inactive). The fluorescence ratio (interference) in [5] was 0.9 (inactive). Moreover, the remaining activity in assay [2] was 120% (inactive). Also, in [13], the SSMD turned out to be 2.22, the cell count stood at 6850 and the plate-normalised HSF1 focus index was 1.11 (inactive). Besides, the outcome in [6] was inactive. Moreover, the luciferase signal in assay [1] was 76 AU (inactive).
Regarding `CNCC[C@@H](Oc1ccccc1C)c1ccccc1`, the remaining activity in [2] was 96.2% (inactive). Further, in assay [1], the luciferase signal was 64 AU (inactive).
Regarding `O=c1[nH]c(=O)n(C2CCCO2)cc1F` (stereo not given), the call in assay [6] was inactive. Besides, the inhibition is -5.43% (inactive) and -39.4% (inactive) in [14] (at 0.5 µM); 2.48% and -16.7% in assay [14] (measured here: combination with BGB IC40, at 0.05 µM); -8.32% and -55.8% in [14] (setting [21]); -0.329% and -28.6% in assay [14] (setting [22]); 3.75% (inactive) and -63.9% (inactive) in [15] (at 0.5 µM); 7.31% and -58.1% in assay [15] (measured here: combination with BGB at IC20, at 0.5 µM). In addition, the inhibition is 18.7% and -78.1% in assay [15] (measured here: combination with cisplatin at IC20, at 0.5 µM); 1.31% (inactive) and -8.99% (inactive) in assay [16] (at 0.5 µM); -4.63% and -10.8% in assay [16] (measured here: combo with BGB at IC20, at 0.5 µM); 6.01% and -7.71% in [16] (measured here: combo with cisplatin at IC20, at 0.5 µM); 3.3% (inactive) and -11.4% (inactive) in [17] (at 0.5 µM); 7.79% and -33% in assay [17] (measured here: inhibition with BGB combination, at 0.05 µM). The inhibition in [17] (measured here: inhibition with cisplatin combination, at 0.05 µM) is 4.79% and -22.4%; in assay [18] (at 0.5 µM), -0.54% (inactive) and -25.9% (inactive); in [18] (setting [21]) it was 8.78% and -21.2%; in assay [18] (setting [22]), 11.8% and -36.1%; in [19] (BGB combination, concentration series, at 5 µM), 6.02% and -15.3%; in assay [19] (at 0.5 µM) it was 3.23% (inactive) and -25.5% (inactive). The inhibition is 12% and 0.169% in [19] (cisplatin combination, concentration series, at 5 µM); 4.65% (inactive) and -9.75% (inactive) in [20] (at 0.5 µM); 0.017% and -11.8% in [20] (measured here: combo with BGB IC20, at 0.5 µM); 11% and -8.67% in assay [20] (measured here: combo with cisplatin IC20, at 0.5 µM).
